Here are results for 22 compounds from PubChem BioAssay (NCATS).

Records with an inconclusive call do not appear. Unmarked numbers belong to inactive results. Activity calls are given as the source filed them. The call rests on the fitted dose curve; in most records, active means well fitted curve in the direction sought with a large enough effect; inconclusive means small, poorly fitted or top-dose-only effect, or another doubt; inactive means no such curve, though single readings can be large; an effect the other way counts as inactive or inconclusive.

One test has as its system MKL-2. Description: qHTS assay to identify novel small-molecules to repurpose for Merkel cell carcinoma treatment (AID 1296009). Further: nearly all actives have a fitted effect of over 60% in size. Conditions: MCC and control cell lines, CellTiter-Glo viability, 72 h; series mostly up to 46 µM. Summed up: (§1)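 Luminescence from CellTiter-Glo, read 10 min after addition at room temperature, reported viability following a 72 hr, 37 degree celsius treatment with NPC or MIPE compounds in titration; values normalized to plate controls.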
(qHTS replaces the single test concentration by a dilution series.)

The next test relates to UISO. The description is as above. Conditions: MCC and control cell lines, CellTiter-Glo viability, 72 h; series mostly up to 46 µM. The procedure, abridged: as §1
(In general: Cellular ATP, detected with luciferase, serves as a proxy for viable cell number.)

The next test relates to MKL-1. Described as above. Conditions: MCC and control cell lines, CellTiter-Glo viability, 72 h; series mostly up to 46 µM. Summed up: as §1
For another test, the system named is WaGa. Described as above. To be noted: MCC and control cell lines, CellTiter-Glo viability, 72 h; series mostly up to 46 µM. Summed up: as §1
A further test deals with JEG-3. The test can be described thus: Primary qHTS to identify gynecologic anti-cancer compounds using libraries of approved drugs and bioactive compounds (AID 1345084). Further: nearly all actives have a fitted effect of over 55% in size. Conditions: Gynecologic cancer cell panel viability, ATPlite luminescence, 48 h; series mostly up to 57.5 µM. The procedure, abridged:
(§2)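 Measured: luminescence after ATPlite addition (15 min, RT). Exposure: 48 h, 37 C, 5% CO2.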

In the next test the test system is OV90. Described as above. Conditions: Gynecologic cancer cell panel viability, ATPlite luminescence, 48 h; series mostly up to 57.5 µM. The procedure, abridged:
as §2

The subject of a further test is PA-1. Described as above. Conditions: Gynecologic cancer cell panel viability, ATPlite luminescence, 48 h; series mostly up to 57.5 µM. Summed up: as §2
The subject of the next test is NIH3T3. Description: qHTS assay to identify novel small-molecules to repurpose for Merkel cell carcinoma treatment (AID 1296009). Further: nearly all actives have a fitted effect of over 60% in size. To be noted: MCC and control cell lines, CellTiter-Glo viability, 72 h; series mostly up to 44.8 µM. Summed up:
as §1

Another test has as its system CAOV3. The test can be described thus: Primary qHTS to identify gynecologic anti-cancer compounds using libraries of approved drugs and bioactive compounds (AID 1345084). Further: nearly all actives have a fitted effect of over 55% in size. To be noted: Gynecologic cancer cell panel viability, ATPlite luminescence, 48 h; series mostly up to 57.5 µM. The procedure, abridged: as §2
In the next test the test system is CASKI. Described as above. To be noted: Gynecologic cancer cell panel viability, ATPlite luminescence, 48 h; series mostly up to 57.5 µM. Summed up: as §2
The next test concerns Es-2. The test is described as above. Conditions: Gynecologic cancer cell panel viability, ATPlite luminescence, 48 h; series mostly up to 57.5 µM. The procedure, abridged:
as §2

Another test relates to HeLa. The test is described as above. To be noted: Gynecologic cancer cell panel viability, ATPlite luminescence, 48 h; series mostly up to 57.5 µM. Summed up: as §2
Another test has as its system Tov112D. The test is described as above. Conditions: Gynecologic cancer cell panel viability, ATPlite luminescence, 48 h; series mostly up to 57.5 µM. The procedure, abridged:
as §2

The subject of a further test is Tov-21-G. The test is described as above. Conditions: Gynecologic cancer cell panel viability, ATPlite luminescence, 48 h; series mostly up to 57.5 µM. The procedure, abridged: as §2
A further test relates to C33A. Described as above. To be noted: Gynecologic cancer cell panel viability, ATPlite luminescence, 48 h; series mostly up to 57.5 µM. Summed up: as §2
In another test the test system is Hek293T. Described as above. Conditions: Gynecologic cancer cell panel viability, ATPlite luminescence, 48 h, control line for the selectivity index; series mostly up to 57.5 µM. Summed up: as §2
A further test relates to SKOV3. The description is as above. To be noted: Gynecologic cancer cell panel viability, ATPlite luminescence, 48 h; series mostly up to 57.5 µM. The procedure, abridged:
as §2

The nature of test [1]: Drug repurposing screens with cells derived from glioblastoma tumor samples (AID 1345199). Further: nearly all actives have a fitted effect of over 40% in size. To be noted: GBM patient neurospheres viability, ATP luminescence, 48 h. The procedure, abridged: (§3)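 Primary testing used CD133+ neurospheres from four GBM patients, seven concentrations, 48 h exposure and ATP-based viability; confirmation added three slower-growing patient lines.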
For the next test, the system named is astro. The description is as above. To be noted: viability, ATP luminescence, 48 h; series mostly up to 45.9 µM. Summed up: as §3
On the % scale 0 is the no-effect control and ±100 the full control effect; potency means the concentration at half of the fitted maximal effect.

For `CC1(C)C(N(O)C(=O)Nc2ccc(Cl)cc2)N(c2ccc(Cl)cc2)C(=O)N1CC(=O)NN=CC=Cc1ccc([N+](=O)[O-])o1` (stereo not given), the Potency in the test with MKL-2 is 23.5 µM (active). In addition, in the test on UISO, the Potency entry is “inactive”.
`Nc1nc(Cl)nc2c1ncn2[C@@H]1O[C@H](CO)[C@@H](O)[C@H]1F`: the Potency with MKL-1 is 0.0132 µM (active). For the same compound, the Potency entry in the test with WaGa was “inactive”.
Take `COc1cc2nc(-c3cc(F)ccc3O)nc(N[C@@H]3CNC[C@@H]3C(C)(C)O)c2cc1OC`: the Potency in the test with MKL-2 was 9.35 µM (active).
For `CCNC(=O)c1noc(-c2cc(C(C)C)c(O)cc2O)c1-c1ccc(CN2CCOCC2)cc1`, the Potency entry in the test with MKL-2 and in the test on JEG-3 was “inactive” in each case. For the same compound, the results for the Potency with UISO, in the test with OV90 and with PA-1 were 0.166 µM (active), 3.98 µM (active) and 0.251 µM (active), respectively.
With `CN1C(=O)C[C@H](C(=O)N[C@@H](Cc2cnc[nH]2)C(=O)N2CCC[C@@H]2C(N)=O)NC1=O`, the Potency in the test with MKL-2 is 6.62 µM (active); in the test with WaGa, 20.9 µM (active). Also, in the test with NIH3T3, the Potency entry was “inactive”.
As to `CCn1c(-c2nonc2N)nc2cncc(CNC3CCNCC3)c21`, the Potency result with MKL-1, with UISO, in the test on CAOV3, in the test with CASKI, in the test with Es-2 and in the test with HeLa was “inactive” each time. Further, the Potency entry in the test on JEG-3, with PA-1 and in the test with Tov112D was “inactive” throughout.
Take `CCOC(=O)N1CCN([N+]([O-])=NOc2cc(ON=[N+]([O-])N3CCN(C(=O)OCC)CC3)c([N+](=O)[O-])cc2[N+](=O)[O-])CC1`: the Potency with MKL-2 is 23.5 µM (active). Further, the Potency result in the test with NIH3T3 was “inactive”.
In the same order, the values of `C[C@@H]1[C@H](C)CC[C@]2(C(=O)O)CC[C@]3(C)C(=CC[C@@H]4[C@@]5(C)CC[C@H](O)C(C)(C)[C@H]5CC[C@]43C)[C@@H]12` are “inactive” and “inactive”.
As for `COc1cc2c(cc1Cc1cccc(Cl)c1F)c(=O)c(C(=O)O)cn2[C@H](CO)C(C)C`, in the test on MKL-2, the Potency was 18.7 µM (active).
Consider `CN(C)S(=O)(=O)c1ccc2c(c1)C(=Cc1cc3c([nH]1)CCCC3)C(=O)N2`, for which the Potency entry in the test with MKL-2, in the test with UISO and in the test on WaGa was “inactive” throughout.
Consider `CCCCCCOC(=O)N=C(N)c1ccc(NCc2nc3cc(C(=O)N(CCC(=O)OCC)c4ccccn4)ccc3n2C)cc1`, for which the Potency entry in the test with MKL-2, in the test with UISO and in the test with WaGa was “inactive” in each case.
For `CCc1cc(-c2n[nH]c(C)c2-c2ccc3c(c2)OCCO3)c(O)cc1O`, the Potency result in the test on MKL-2 is “inactive”.
For `CCC(C)SSc1ncc[nH]1` (stereo not given), the Potency is 16.6 µM (active) with MKL-2 and 23.5 µM (active) with WaGa.
For `Fc1ccc(CNc2ncnc3ccc(F)cc23)cc1`, the Potency entry in the test with MKL-2, in the test with CASKI, with Es-2, with HeLa, in the test on JEG-3 and with Tov-21-G was “inactive” in each case. Further, the Potency entry in the test with Tov112D is “inactive”.
Turning to `CCCCC(F)(F)[C@@]1(O)CC[C@H]2[C@H](CC(=O)[C@@H]2CCCCCCC(=O)O)O1`, the Potency entry in the test with C33A, in the test on CASKI, with Es-2, with HeLa, in the test on Hek293T and in the test with JEG-3 was “inactive” in each case. Moreover, the Potency result with OV90, in the test with PA-1, with SKOV3, in the test with Tov-21-G, in the test on Tov112D and with astro was “inactive” each time. Further, the activity, negative = cell killing in test [1] (at 45.9 µM (top of the series), tumour line B) was -4.88%; in [1] (at 45.9 µM (top of the series), tumour line D) it was -10.8%; in test [1] (at 46.1 µM (top of the series), tumour line C), 12%.
`CC1(C)CC(=O)c2c(C(F)(F)F)nn(-c3ccc(C(N)=O)c(NC4CCC(O)CC4)c3)c2C1` (stereo not given): the Potency is 0.166 µM (active) with UISO; 0.316 µM (active) in the test on OV90; 0.447 µM (active) with PA-1; 0.398 µM (active) with SKOV3; 0.355 µM (active) with Tov-21-G. In addition, in the test with HeLa, the Potency entry was “inactive”.
With `COc1ccc(-c2nc3ccc(C4=NNC(=O)CC4C)cc3[nH]2)cc1` (stereo not given), the Potency entry in the test on C33A, in the test on Es-2, in the test with Hek293T, in the test with JEG-3 and in the test on OV90 was “inactive” throughout. Further, the values for the Potency in the test with SKOV3 and with astro were 35.5 µM (active) and 11.2 µM (active), respectively.
For `CC1(COc2ccc3c(c2)ncn3-c2ccc3cccc(N4CCC(N)CC4)c3n2)COC1`, the Potency was 18.7 µM (active) with MKL-2; 28.2 µM (active) in the test on Es-2; 20 µM (active) in the test with HeLa; 20 µM (active) in the test on Hek293T; 8.91 µM (active) in the test on PA-1.
In the case of `Clc1ccc(C2(c3ccc(-c4cn[nH]c4)cc3)CCNCC2)cc1`, the Potency entry in the test with MKL-2, with JEG-3 and in the test on Tov112D was “inactive” throughout. In addition, the Potency in the test with SKOV3 was 31.6 µM (active); in the test with Tov-21-G it was 12.6 µM (active).
Take `C=CC(=O)Nc1cccc(Sc2nc(Nc3ccc(N4CCN(C)CC4)cc3)ncc2Cl)c1`: the Potency entry with Es-2, with JEG-3 and with OV90 was “inactive” in each case. Besides, in the test with Tov-21-G, the Potency was 12.6 µM (active).
On to `CC[C@H](NC(=O)[C@H](C)NC)C(=O)N1C[C@@H](O)C[C@H]1Cc1c(-c2[nH]c3cc(F)ccc3c2C[C@H]2C[C@H](O)CN2C(=O)[C@H](CC)NC(=O)[C@H](C)NC)[nH]c2cc(F)ccc12`, for which the Potency result in the test with NIH3T3 and in the test with UISO was “inactive” throughout.
Consider `COc1ccc(Cn2ccc3ccc(C(=O)NO)cc32)cc1`, for which the Potency entry in the test with MKL-2, with C33A, with CASKI, in the test on Es-2, in the test on HeLa and in the test with Hek293T was “inactive” in each case. In addition, the Potency result with OV90 and in the test with Tov112D was “inactive” throughout.
